The values that follow come from PubChem BioAssay AID504333 (National Center for Advancing Translational Sciences (NCATS), 2011).

Out of some 360,000 compounds screened, about 16,000 (4.4%) were called active. A call without a number means that no potency is given here. Roughly 9% stayed inconclusive and do not appear here. This is one part of a sample in which actives are shown more often than they occur. Calls come from the whole dose curve; as a rule, active = well fitted inhibition curve with a large enough effect; inconclusive = small, poorly fitted or top-dose-only effect; inactive = no such curve, though single readings can be large or run the other way.
Potency is the fitted concentration of half-maximal effect.

Bromodomain adjacent to zinc finger domain protein 2B (Homo sapiens), sequence (Q9UIF8 whole entry, looked up, the tested form may be a part): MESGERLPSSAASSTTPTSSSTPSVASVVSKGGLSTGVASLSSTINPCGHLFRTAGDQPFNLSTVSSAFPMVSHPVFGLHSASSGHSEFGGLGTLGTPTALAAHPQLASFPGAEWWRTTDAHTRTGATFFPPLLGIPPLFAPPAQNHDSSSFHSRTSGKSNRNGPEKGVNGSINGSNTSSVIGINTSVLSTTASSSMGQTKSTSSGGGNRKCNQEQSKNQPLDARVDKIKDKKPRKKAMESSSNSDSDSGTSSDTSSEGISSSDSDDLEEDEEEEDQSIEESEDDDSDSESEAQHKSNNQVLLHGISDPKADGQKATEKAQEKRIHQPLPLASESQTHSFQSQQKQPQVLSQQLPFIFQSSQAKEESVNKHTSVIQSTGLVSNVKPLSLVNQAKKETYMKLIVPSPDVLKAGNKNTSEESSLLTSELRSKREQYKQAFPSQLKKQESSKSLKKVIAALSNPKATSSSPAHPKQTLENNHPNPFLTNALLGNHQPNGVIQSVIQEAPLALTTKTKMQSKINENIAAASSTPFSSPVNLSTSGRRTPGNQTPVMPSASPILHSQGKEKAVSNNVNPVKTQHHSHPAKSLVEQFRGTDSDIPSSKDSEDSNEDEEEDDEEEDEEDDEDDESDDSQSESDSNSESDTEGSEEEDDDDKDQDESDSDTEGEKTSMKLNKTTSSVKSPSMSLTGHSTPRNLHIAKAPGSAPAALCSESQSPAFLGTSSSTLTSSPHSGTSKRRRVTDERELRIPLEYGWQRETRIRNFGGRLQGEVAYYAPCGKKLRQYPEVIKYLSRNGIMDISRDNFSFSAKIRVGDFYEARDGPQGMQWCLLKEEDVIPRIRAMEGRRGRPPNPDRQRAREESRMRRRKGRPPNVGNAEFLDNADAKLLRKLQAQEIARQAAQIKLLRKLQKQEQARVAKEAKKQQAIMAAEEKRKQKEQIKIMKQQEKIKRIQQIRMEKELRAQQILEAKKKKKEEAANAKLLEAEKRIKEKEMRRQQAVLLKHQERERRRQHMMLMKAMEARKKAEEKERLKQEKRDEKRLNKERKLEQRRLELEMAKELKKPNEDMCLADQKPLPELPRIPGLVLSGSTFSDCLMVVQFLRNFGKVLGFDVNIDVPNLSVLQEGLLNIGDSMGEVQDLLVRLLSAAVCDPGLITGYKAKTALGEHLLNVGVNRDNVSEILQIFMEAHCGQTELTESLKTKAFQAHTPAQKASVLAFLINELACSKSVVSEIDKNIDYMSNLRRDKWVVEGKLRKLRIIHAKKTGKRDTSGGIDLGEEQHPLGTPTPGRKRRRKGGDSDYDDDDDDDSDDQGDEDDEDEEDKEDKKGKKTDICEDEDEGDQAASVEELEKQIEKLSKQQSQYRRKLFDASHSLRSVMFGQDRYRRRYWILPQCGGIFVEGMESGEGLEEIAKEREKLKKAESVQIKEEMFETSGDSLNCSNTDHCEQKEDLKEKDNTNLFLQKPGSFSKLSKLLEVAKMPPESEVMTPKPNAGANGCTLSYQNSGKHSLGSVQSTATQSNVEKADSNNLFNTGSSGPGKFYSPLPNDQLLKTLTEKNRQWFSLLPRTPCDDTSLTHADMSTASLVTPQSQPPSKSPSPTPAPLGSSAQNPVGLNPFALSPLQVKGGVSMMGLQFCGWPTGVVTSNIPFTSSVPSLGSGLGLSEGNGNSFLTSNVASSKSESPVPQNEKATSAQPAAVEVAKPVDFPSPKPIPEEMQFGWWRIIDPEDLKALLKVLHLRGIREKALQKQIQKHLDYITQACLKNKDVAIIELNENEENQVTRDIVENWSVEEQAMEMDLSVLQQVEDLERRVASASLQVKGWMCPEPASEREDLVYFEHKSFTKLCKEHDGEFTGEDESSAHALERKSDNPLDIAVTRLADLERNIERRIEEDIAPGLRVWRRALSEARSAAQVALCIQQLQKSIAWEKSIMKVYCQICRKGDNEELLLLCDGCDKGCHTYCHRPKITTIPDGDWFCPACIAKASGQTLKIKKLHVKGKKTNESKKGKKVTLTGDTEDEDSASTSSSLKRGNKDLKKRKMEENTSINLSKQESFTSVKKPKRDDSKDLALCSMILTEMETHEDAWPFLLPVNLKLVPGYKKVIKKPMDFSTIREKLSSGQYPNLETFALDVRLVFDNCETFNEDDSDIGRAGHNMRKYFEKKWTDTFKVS

The experiment has as its target Bromodomain adjacent to zinc finger domain protein 2B (Homo sapiens) (UniProt Q9UIF8). In words: qHTS Assay for Inhibitors of BAZ2B. Note: nearly all actives have a fitted effect of over 60% in size. The note with it: AlphaScreen BAZ2B-H3K14Ac peptide displacement; series mostly up to 114 µM. The method in brief: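 AlphaScreen luminescence quantifies BAZ2B engagement of H3K14Ac peptide; the protein and biotinylated peptide are both at 50 nM final, buffer PBS pH 7.4 with 0.01% Tween-20, all steps at room temperature.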
Background: Quantitative high-throughput screening tests each substance at several concentrations.
In the case of `CC(=O)Nc1cccc(NC(=O)CSc2cn(CC(=O)N3CCCC3)c3ccccc23)c1`, the Potency result was “inactive”. Take `CCCCNC(=O)C1CCCN(c2nnc(C)c3c(C)n(-c4ccc(Cl)cc4)nc23)C1` (stereo unspecified): the Potency result is “inactive”. For `CN=c1scc(-c2cc(OC)ccc2OC)n1/N=C/c1c(C)[nH]c2ccccc12` the value was 35.5 µM (active); for `COc1cc(NC(=O)c2nc3ccccc3nc2C)cc(OC)c1OC`, “inactive”. On to `Cc1cc(C)c2nc(-c3ccco3)cc(C(=O)O)c2c1`, for which the Potency was 39.8 µM (active).

As to `C#CCOCCOCCOCCNc1nc(N2CCN(C(=O)[C@H](CCCCN)n3cc([C@@H](N)C(C)CC)nn3)CC2)nc(N2CCN(C(=O)[C@H](Cc3ccc(O)cc3)n3cc([C@@H](N)C(C)CC)nn3)CC2)n1` (stereo partly specified), the Potency is 44.7 µM (active). Turning to `Cc1ccc2nc(/C(C#N)=C/c3ccc(-c4ccc(C(=O)OC(C)C)cc4)o3)[nH]c2c1`, the Potency entry is “inactive”. On to `O=C(NCCCn1ccnc1)C(=O)NCC1OCCN1S(=O)(=O)c1cc(F)ccc1F` (stereo unspecified), for which the Potency was 7.94 µM (active).

As to `Cc1cccc(N2CCN(C(=O)c3cc4c(=O)oc5ccccc5c4s3)CC2C)c1` (stereo unspecified), the Potency entry was “inactive”. For `C[C@]1(C(=O)NCCc2c[nH]c3ccccc23)C=C[C@@H](Cc2ccccc2)N1C(=O)c1ccccc1` the value was 79.4 µM (active); for `Cc1ccccc1NC(=O)Cn1c(=O)n(CCCCC(=O)NCc2ccccc2Cl)c(=O)c2ccccc21`, “inactive”.

As to `CC[C@H](C)[C@@H](C(=O)N1CCNCC1)n1cc([C@@H](N)Cc2ccc(O)cc2)nn1`, the Potency entry is “inactive”. As to `Cc1cccc(-n2c(N)c(C(=O)N3CCN(C)CC3)sc2=S)c1`, the Potency result is “inactive”. With `CCN1CCN(Cc2c(O)ccc3oc(C)c(C(=O)Nc4ccc(C)cc4C)c23)CC1`, the Potency result was “inactive”. For `COc1cc(CNC(=O)c2cc3n(n2)CCCN(Cc2cccc(F)c2)C3=O)cc(OC)c1OC` the value was “inactive”. Turning to `CCN(C(=O)Cn1cnc2sc(C)c(S(=O)(=O)N3CCN(c4ncccn4)CC3)c2c1=O)c1ccccc1F`, the Potency entry was “inactive”. For the compound `COc1ccc(Cc2nnc(NC(=O)Cc3cccs3)s2)cc1`, the Potency was 44.7 µM (active). For `O=[N+]([O-])c1ccccc1Nc1ccc(O)cc1` the value was 39.8 µM (active); for `OCCNCc1cccc(OCc2ccccc2Cl)c1`, “inactive”; for `CC1=C(C(=O)OCc2ccc(C)cc2)C(c2c(Cl)cccc2Cl)CC(=O)N1` (stereo unspecified), “inactive”. Take `COc1cccc(/C=C2/SC(=S)N(CC(=O)NC3C=CS(=O)(=O)C3)C2=O)c1` (stereo unspecified): the Potency entry was “inactive”.

Take `CCN(C(=O)Cn1cc(S(=O)(=O)N2CCN(c3ccccc3F)CC2)c2ccccc2c1=O)c1ccc(C)c(C)c1`: the Potency entry is “inactive”. For `COc1ccccc1C(=O)Nc1c(C(=O)Nc2ccc(C)cc2)oc2ccccc12` the value was “inactive”; for `COc1ccc(OC)c(CCNC(=O)c2nn(C)c3c2CS(=O)(=O)c2ccccc2-3)c1`, “inactive”; for `COc1ccc(N2CCC(CNC(=S)Nc3c(C)cccc3C)C2)cc1` (stereo unspecified), 39.8 µM (active).

`CCN1CCc2nc3sc(C(=O)Nc4ccccc4OC(F)(F)F)c(N)c3cc2C1`: the Potency entry is “inactive”. On to `O=C(COc1ccccc1Cl)Nc1ccc2nc(SCC(=O)N3CCCC3)sc2c1`, for which the Potency result was “inactive”. For `Cc1ncc(CO)c(/C=N/NC(=O)c2cccc(S(=O)(=O)N3CCCC3)c2)c1O` the value was 28.2 µM (active).

`CCCCN1C(=O)c2[nH]nc(-c3ccccc3O)c2C1c1cccc(OCc2ccccc2)c1` (stereo unspecified): the Potency result is “inactive”. For `Cc1ccc(S(=O)(=O)c2nc(NCCCn3ccnc3)sc2Cl)cc1` the value was “inactive”; for `CN1C(=O)C(CC(N)=O)N(NC(=O)c2ccc(Cl)cc2)C1=S` (stereo unspecified), “inactive”. For `Cc1cc(C(=O)N/N=C/c2ccccn2)c2ccccc2n1` the value was “inactive”. For the compound `Cn1c(=O)c(C(=O)O)nn(-c2ccccc2)c1=O`, the Potency entry is “inactive”. Next, `CCOc1cccc(NC(=O)c2ccc(F)c(S(=O)(=O)N(CC)c3cccc(C)c3)c2)c1`: “inactive”; `COc1ccccc1OCCNCC(O)COc1cccc2[nH]c3ccccc3c12` (stereo unspecified): 39.8 µM (active); `CCc1ccccc1NC(=O)CSc1nc(C)c(C(=O)Nc2ccccc2)c(-c2ccc(Cl)cc2)c1C#N`: “inactive”. Turning to `CC(=O)c1cc(C#N)c(SCC(=O)Nc2nccs2)nc1C`, the Potency entry is “inactive”. On to `Cc1ccc(Cl)cc1N1CCN(S(=O)(=O)c2cc3[nH]c(=O)c(=O)[nH]c3cc2C)CC1`, for which the Potency entry was “inactive”. Next, `CC(=O)NC(Cc1c[nH]c2ccccc12)C(=O)NCCc1ccccc1` (stereo unspecified): “inactive”; `COc1cccc(/C=N/Nc2ccc(Cl)nn2)c1`: “inactive”. For the compound `Cc1ccc(CCCOC(=O)C[N+]2(C)CCCC2)cc1`, the Potency is 50.1 µM (active). In the case of `O=C(CCn1c(=O)c2sccc2n(Cc2ccc(F)cc2)c1=O)NCc1ccc2c(c1)OCO2`, the Potency result was “inactive”.

Take `Cc1nc2ccn(Cc3cccs3)c(=O)c2cc1C(=O)NCc1ccc(Cl)cc1`: the Potency result is “inactive”.

As to `O=C(Cn1cc(SCc2cccc(Cl)c2)c2ccccc21)N1CCCCC1`, the Potency entry is “inactive”. Turning to `OC(CNCc1ccc2c(c1)OCO2)COc1ccccc1` (stereo unspecified), the Potency entry was “inactive”.

Consider `Cc1cc(OCCCN2CCN(Cc3ccccc3)CC2)ccc1[N+](=O)[O-]`, for which the Potency was 17.8 µM (active). As to `Cc1nnc(C)n1-c1ccc(C(=O)Nc2cccc(Br)c2)cc1`, the Potency entry was “inactive”. For the compound `O=C(CSc1n[nH]c(-c2ccccc2)n1)N1CCCCC1`, the Potency result was “inactive”. For `CC(C)c1ccc(NC(=O)CN(C)S(=O)(=O)c2ccc3c(c2)c(=O)n(C)c(=O)n3C)cc1` the value was “inactive”. For `COc1ccc(-c2csc(Nc3ccc(O)cc3)n2)cc1` the value was 35.5 µM (active); for `COc1ccccc1/C=C/C=N/NC(=O)CN1CCN(Cc2ccccc2)CC1`, “inactive”; for `O=C(NCCc1ccccc1)c1ccc2c(c1)N(Cc1ccccc1)C(=O)c1ccccc1S2(=O)=O`, “inactive”. Next, `CC(=O)c1ccc(NC(=O)CSc2nnc(NC(=O)Nc3ccccc3)s2)cc1`: “inactive”.

As to `COc1cc2c(=O)c(S(=O)(=O)c3ccc(C(C)C)cc3)cn(Cc3ccccc3C)c2cc1OC`, the Potency result was “inactive”. For `Cc1ccc(C(=O)O)cc1-c1ccc(/C=C2\SC(=O)N(CC(=O)Nc3ccc4c(c3)OCO4)C2=O)o1`, the Potency is 11.2 µM (active). Next, `Cc1cccc(CSc2nc3ccncc3n2Cc2ccc(C(=O)O)cc2)c1`: “inactive”.
